Sampled rows, rich in hits. Any-hit rate of the full collection: about 12%.
Shiga toxin inh: A qHTS for Small Molecule Inhibitors of Shiga Toxin. AID 2315, 2010. inhibition, % at 38.7 µM. Vero cells, Shiga toxin protein synthesis inhibition reporter. 290,000 compounds, 9.2% hits; in the data active means inhibition mostly above about 28%, no sharp cut-off; inactive means mostly below about 43%; further: 0% is about no effect
FMDV antiviral: High Throughput Screening for Foot and Mouth Disease Virus Antivirals; FMDV antiviral cell-based qHTS; Potency, µM (titrated, usually from 57.9 µM), for inactives: at the top dose activity change, negative = inhibition, actives largely listed as inhibitors; 410,000 compounds, 1.2% hits; AID 1159524, 2015; calls by dose curve; tested in HEK293T cells; further: read-out not given here; potency means the concentration at half of the fitted maximal effect; on the % scale 0 is the no-effect control and ±100 the full control effect; nearly all actives have a fitted effect of over 45% in size
Sm TGR block: qHTS Assay for the Inhibitors of Schistosoma Mansoni Peroxiredoxins; Schistosoma mansoni thioredoxin glutathione reductase (TGR), Q962Y6; purified TGR, DTNB reduction, TNB absorbance 405 nm; Potency, µM (doses to about 114 µM), inactives show top-dose activity change, negative = inhibition, hits mostly inhibitors; 360,000 compounds, 3% hits; AID 485364, 2010; active means well fitted inhibition curve with a large enough effect; inconclusive means small, poorly fitted or top-dose-only effect; inactive means no such curve, though single readings can be large or run the other way; further: potency means the concentration at half of the fitted maximal effect; on the % scale 0 is the no-effect control and ±100 the full control effect; nearly all actives have a fitted effect of over 60% in size
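TGR 20 nM + NADPH 100 uM (dispensed conc.), cpd preinc 15 min RT; start with NADPH (500 uM addition) then DTNB (15 mM addition). Kinetic TNB absorbance, 405 nm filter. Four-parameter Hill fit across titration.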
CHX counter: Cycloheximide Counterscreen for Small Molecule Inhibitors of Shiga Toxin | max response, % | 300,000 compounds, 12% hits | cell reporter, cycloheximide protein synthesis inhibition counterscreen; in the data active means max response mostly above about 13%, no sharp cut-off; inactive means mostly below about 14%; further: read at 38.3 µM for the half of the compounds with a filed dose; 0% is about no effect
An asterisk follows results filed as active.

How did Cc1ccccc1NC(=O)Cn1nnc(C(=O)NCCc2ccccc2)c1N do in these assays?
FMDV antiviral: -14%; Sm TGR block: 5%

Results for O=C(NCCN1CCOCC1)c1cc(-c2cccs2)on1 ?
Shiga toxin inh: 57*; FMDV antiviral: 52%; Sm TGR block: -10%; CHX counter: 20*

What do the screens show for `Cc1ccc(NC(=O)CCCN2C(=O)COc3ccc(C)cc32)c(Cl)c1`?
FMDV antiviral: -21%; Sm TGR block: -16%

Results for O=C(Nc1ccc(NC(=O)c2cccs2)cc1)c1ccc(Br)o1 ?
Shiga toxin inh: 28; FMDV antiviral: 6%; Sm TGR block: 0%; CHX counter: 14

What do the screens show for `CC(NC(=O)c1ccc([N+](=O)[O-])o1)C12CC3CC(CC(C3)C1)C2` (centres undefined)?
Shiga toxin inh: 45*; FMDV antiviral: -2%; Sm TGR block: inconclusive; CHX counter: 35*

Results for COc1cccc(CN(Cc2ccco2)C(c2ccc(F)cc2)c2nnnn2C(C)(C)C)c1 (centres undefined) ?
Shiga toxin inh: 17; FMDV antiviral: inconclusive; Sm TGR block: 50µM*; CHX counter: 9

How did COc1ccc2nc(C)cc(Nc3ccc(Cl)c(Cl)c3)c2c1 do in these assays?
FMDV antiviral: inconclusive; Sm TGR block: 0%

What do the screens show for `O=C(CSc1ccccc1)N1CCC2(CC1)OCCO2`?
Shiga toxin inh: 54*; FMDV antiviral: 48%; Sm TGR block: -5%; CHX counter: 36*

Results for Cc1ccc(C(=O)OCC(=O)NC2CCCCC2)o1 ?
Shiga toxin inh: 31; FMDV antiviral: 57%; Sm TGR block: 2%; CHX counter: 15*

What do the screens show for `NC(=O)c1ccccc1NC(=O)NC1CCCCC1`?
Shiga toxin inh: 10; FMDV antiviral: 4%; Sm TGR block: -6%; CHX counter: -6

How did Cc1cccc(Nc2nc(N)c([N+](=O)[O-])c(N3CC(C)OC(C)C3)n2)c1 (centres undefined) do in these assays?
Shiga toxin inh: -2; FMDV antiviral: 3.2µM*; Sm TGR block: -3%; CHX counter: -5

What do the screens show for `CCc1nnc(NC(=O)c2cccnc2)s1`?
Shiga toxin inh: -11; FMDV antiviral: 32%; Sm TGR block: -4%; CHX counter: -4

What do the screens show for `COc1ccc(/C=C\c2nc(=O)c3ccccc3o2)cc1`?
Shiga toxin inh: 135*; FMDV antiviral: inconclusive; Sm TGR block: -3%; CHX counter: 60*

Results for Cc1cc(CNC(=O)c2cnn(-c3ncc4c(n3)-c3ccccc3CC4)c2C2CC2)on1 ?
FMDV antiviral: 25%

Results for C=CCOc1ccc(CC2C(=O)N(C)C(=O)N(C)C2=O)cc1 ?
Shiga toxin inh: -5; FMDV antiviral: -24%; Sm TGR block: 25µM*; CHX counter: -2

What do the screens show for `CCn1c(=O)c2sccc2n2c(CCC(=O)Nc3ccc(OC)cc3OC)nnc12`?
FMDV antiviral: -28%; Sm TGR block: 11%

Results for O=C1c2oc3ccccc3c(=O)c2C(c2ccccc2F)N1Cc1ccc2c(c1)OCO2 (centres undefined) ?
FMDV antiviral: 35%; Sm TGR block: -1%

What do the screens show for `CCOc1ccccc1-n1nnc(-c2nc(-c3ccccc3)no2)c1N`?
FMDV antiviral: 34%; Sm TGR block: 3%

How did COc1ccc(CNc2ccc([N+](=O)[O-])cn2)cc1 do in these assays?
Shiga toxin inh: 59*; FMDV antiviral: 11%; Sm TGR block: 4%; CHX counter: 28*

Results for Cc1ccc(N2C(=O)c3ccc(N)cc3C2=O)cc1 ?
Shiga toxin inh: 67*; FMDV antiviral: -8%; Sm TGR block: 8%; CHX counter: 30*

How did CC1(c2ccc([N+](=O)[O-])cc2)Nc2ccccc2S1 (centres undefined) do in these assays?
Shiga toxin inh: 65*; FMDV antiviral: 18%; Sm TGR block: 0%; CHX counter: 33*

How did C=CC(=O)N=c1sc2ccccc2n1-c1ccccc1 do in these assays?
Shiga toxin inh: -4; FMDV antiviral: inconclusive; Sm TGR block: 40µM*; CHX counter: -1

How did CC[C@H](C)[C@H](NC(=O)[C@H](Cc1ccc(O)cc1)NC(=O)[C@H](Cc1cnc[nH]1)NC(=O)[C@H](CCCNC(=N)N)NC(=O)[C@H](CC(C)C)NC(=O)[C@H](C)NC(=O)[C@H](CO)NC(=O)[C@H](Cc1ccc(O)cc1)NC(=O)[C@H](Cc1ccc(O)cc1)NC(=O)[C@H](CCCNC(=N)N)NC(=O)[C@H](C)NC(=O)[C@H](CC(C)C)NC(=O)[C@H](CC(=O)O)NC(=O)[C@H](CCC(=O)O)NC(=O)[C@H](C)NC(=O)[C@@H]1CCCN1C(=O)[C@H](C)NC(=O)[C@H](CC(=O)O)NC(=O)[C@H](CCC(=O)O)NC(=O)CNC(=O)[C@@H]1CCCN1C(=O)[C@H](CC(N)=O)NC(=O)[C@H](CC(=O)O)NC(=O)[C@@H]1CCCN1C(=O)[C@H](CCCCN)NC(=O)[C@H](CO)NC(=O)[C@@H]1CCCN1C(=O)[C@@H](N)Cc1ccc(O)cc1)C(=O)N[C@@H](CC(N)=O)C(=O)N[C@@H](CC(C)C)C(=O)N[C@H](C(=O)N[C@H](C(=O)N[C@@H](CCCNC(=N)N)C(=O)N[C@@H](CCC(N)=O)C(=O)N[C@@H](CCCNC(=N)N)C(=O)N[C@@H](Cc1ccc(O)cc1)C(N)=O)[C@@H](C)O)[C@@H](C)CC do in these assays?
Shiga toxin inh: -10; CHX counter: 1

What do the screens show for `COC(=O)NNC(=O)CCCOc1ccc(Cl)cc1Cl`?
Shiga toxin inh: 6; FMDV antiviral: 0%; Sm TGR block: 7%; CHX counter: 4

How did O=C(NCCCN1CCN(c2ccc(F)cc2)CC1)Nc1ccccc1Cl do in these assays?
FMDV antiviral: -9%; Sm TGR block: 3%

Results for CN(C)c1nc(N)nc(-c2nc3ccccc3s2)n1 ?
Shiga toxin inh: 101*; Sm TGR block: -2%; CHX counter: 39*

Results for O=C1CCS/C(=N\N=C\c2ccc(Cl)cc2Cl)N1 ?
Shiga toxin inh: 24; FMDV antiviral: 60%; Sm TGR block: -7%; CHX counter: 16*

What do the screens show for `O=C(CSc1nnc(-c2ccccc2)c2ccccc12)NCC1CCCO1` (centres undefined)?
Shiga toxin inh: 3; Sm TGR block: -2%; CHX counter: -1

Results for COc1ccc(C(C)=O)cc1CSc1nc(Nc2ccc(F)c(F)c2)c2ccccc2n1 ?
FMDV antiviral: inconclusive; Sm TGR block: 1%

What do the screens show for `COc1ccc(N2C(=O)NC(=O)/C(=C\c3cn(C)c4ccccc34)C2=O)cc1`?
Shiga toxin inh: -9; FMDV antiviral: -17%; Sm TGR block: inconclusive; CHX counter: -2

How did Cc1ccccc1NC(=O)Cn1c(=O)n(Cc2ccc3c(c2)OCO3)c(=O)c2oc3ccccc3c21 do in these assays?
FMDV antiviral: 20%; Sm TGR block: 13%

Results for CN=c1scc(-c2cccs2)n1/N=C/c1ccc(O)c(O)c1O ?
Shiga toxin inh: -12; FMDV antiviral: 10µM*; Sm TGR block: inconclusive; CHX counter: -5

What do the screens show for `Cc1cccc(NC(=O)c2n[nH]c([N+](=O)[O-])c2Br)c1C`?
Shiga toxin inh: 67*; FMDV antiviral: -70%; Sm TGR block: -1%; CHX counter: 22*

Results for Cc1cc(C(=O)NCc2ccccc2C)c2c(C)nn(-c3cccc(F)c3)c2n1 ?
FMDV antiviral: 6%; Sm TGR block: 3%

Results for CCOc1ccc(NC(=O)Cn2ccn(-c3ccc(F)c(F)c3)c(=O)c2=O)cc1 ?
FMDV antiviral: -15%; Sm TGR block: -1%

Results for O=c1c(-c2cnn(-c3ccccc3)c2)coc2cc(O)ccc12 ?
Shiga toxin inh: 108*; FMDV antiviral: -8%; Sm TGR block: 9%; CHX counter: 47*

How did COC(=O)C1=C(C)NC(=S)NC1c1ccc(-c2cccc(Cl)c2)o1 (centres undefined) do in these assays?
Shiga toxin inh: 12; FMDV antiviral: -6%; Sm TGR block: 8.9µM*; CHX counter: 0

What do the screens show for `O=C(CSc1nc2ncccc2o1)Nc1cccc(C(F)(F)F)c1`?
FMDV antiviral: -6%; Sm TGR block: inconclusive

Screens: PubChem BioAssay, National Center for Advancing Translational Sciences (NCATS)
